{"source": "PubChem BioAssay AID449762", "about": "(Southern Research Specialized Biocontainment Screening …, 2010)", "note": "Among all 330,000 compounds or so, about 1,900 (0.58%) were called active. Not shown: some 4% with an inconclusive outcome. Cut-off read from the data, not from the text of the source: inconclusive = inhibition above about 70% without an active follow-up result; inactive = below that. Only a sample is shown. Results with a measured potency or affinity are listed apart."}
{"experiment": "M. tuberculosis growth inhibition, HTS (AID 449762);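 note: bacterial growth assessed after seven days of incubation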", "details": "M. tuberculosis H37Rv growth inhibition, 7H9 media; at 25 µM; hits give high values"}
{"smiles": "Cc1cccn2c(=O)c3cc(C(=O)NCCc4ccccc4)c(=N)n(CC4CCCO4)c3nc12", "note": "(stereo unspecified)", "inhibition": "4.7% (inactive)"}
{"smiles": "FC(F)(F)c1cc(Cl)c2nc(-c3ccccc3)cn2c1", "inhibition": "4.79% (inactive)"}
{"smiles": "O=C(Nc1ccccc1)N(C1=NCCC1)c1ccc(OC(F)F)cc1", "inhibition": "-0.82% (inactive)"}
{"smiles": "COc1ccc(N(C(=O)Nc2ccc(Cl)cc2)C2=NCCC2)cc1", "inhibition": "42.5% (inactive)"}
{"smiles": "O=C(c1cc(COc2ccc(F)cc2F)on1)N1CC[C@@H]2CCCC[C@H]2C1", "inhibition": "8.08% (inactive)"}
{"smiles": "COCC1CCN(C(=O)c2cc(COc3ccc(F)cc3F)on2)C1", "note": "(stereo unspecified)", "inhibition": "-0.65% (inactive)"}
{"smiles": "CC(NC(=O)c1cc(F)c(F)cc1Cl)C1CC2CCC1C2", "note": "(stereo unspecified)", "inhibition": "9.14% (inactive)"}
{"smiles": "O=C(Nc1cccc(F)c1)N1CCN(C/C=C/c2ccccc2)CC1", "inhibition": "-4.24% (inactive)"}
{"smiles": "Cc1cc(C)cc(NC(=O)N2CCN(C/C=C/c3ccccc3)CC2)c1", "inhibition": "6.44% (inactive)"}
{"smiles": "O=C1NC(=O)C2(Cc3ccccc3N3CCCC32)C(=O)N1Cc1ccccc1", "note": "(stereo unspecified)", "inhibition": "-3.61% (inactive)"}
{"smiles": "C=CCNC(=O)/C(=C/c1cn(-c2ccccc2)nc1-c1cccc([N+](=O)[O-])c1)NC(=O)c1ccccc1", "inhibition": "9.03% (inactive)"}
{"smiles": "O=[N+]([O-])/C(N=Nc1ccccc1)=N\\Nc1ccccc1", "inhibition": "-2.92% (inactive)"}
{"smiles": "NC(=O)/C(N=Nc1ccccc1)=N/Nc1ccccc1", "inhibition": "63.8% (inactive)"}
{"smiles": "O=C(Cn1nnc(-c2ccc(S(=O)(=O)N3CCCC3)cc2)n1)Nc1ccccc1-n1cccc1", "inhibition": "-4.45% (inactive)"}
{"smiles": "CN(CC(=O)Nc1ccc(F)cc1[N+](=O)[O-])Cc1ccccc1", "inhibition": "6.03% (inactive)"}
{"smiles": "Cc1cc(C(=O)O/N=C(\\N)c2ccc(C(C)(C)C)cc2)no1", "inhibition": "0.64% (inactive)"}
{"smiles": "CCOC(=O)c1cc(/C(C)=N/OC(=O)c2ccc(Cl)cc2)on1", "inhibition": "47.9% (inactive)"}
{"smiles": "COc1cccc2c(=O)c3c([nH]c12)OC(C)(C)C3", "inhibition": "1.96% (inactive)"}
{"smiles": "NC(=O)c1ccsc1NC(=O)c1cc(=O)c2ccccc2o1", "inhibition": "1.83% (inactive)"}
{"smiles": "CC1=C(C(N)=O)C(c2ccccc2F)NC(=O)N1", "note": "(stereo unspecified)", "inhibition": "-4.59% (inactive)"}
{"smiles": "O=C(N/N=C/c1ccc(F)cc1)c1cccc(NC(=O)c2ccc(F)cc2)c1", "inhibition": "9.14% (inactive)"}
{"smiles": "CC(C)(C)NC(=O)COC(=O)c1cc(Cl)ccc1[N+](=O)[O-]", "inhibition": "-0.3% (inactive)"}
{"smiles": "CC(NC(=O)COC(=O)c1ccc(Cl)cc1O)c1ccc(F)cc1", "note": "(stereo unspecified)", "inhibition": "2.35% (inactive)"}
{"smiles": "CCOC(=O)c1ccc[n+](CC(=O)c2ccc(OC)cc2)c1", "inhibition": "-6.92% (inactive)"}
{"smiles": "CN(C)/C=C/C(=O)c1ccc([N+](=O)[O-])c(CS(=O)(=O)c2ccccc2)c1", "inhibition": "4.59% (inactive)"}
{"smiles": "OC1CCN(c2cc(-c3ccccc3)nc3cc(-c4ccc(F)cc4)nn23)CC1", "inhibition": "14.2% (inactive)"}
{"smiles": "Fc1ccc(-c2cc3nc(-c4ccccc4)cc(N4CCOCC4)n3n2)cc1", "inhibition": "-0.86% (inactive)"}
{"smiles": "O=C(CN1C(=O)S/C(=C\\c2ccc(F)cc2)C1=O)Nc1cccc(S(=O)(=O)NCc2ccco2)c1", "inhibition": "-0.96% (inactive)"}
{"smiles": "C=CCNC(=O)C1CCN(c2cnccn2)CC1", "inhibition": "1% (inactive)"}
{"smiles": "Cc1ccnc(NC(=O)C2CCN(S(=O)(=O)c3cccc(C(F)(F)F)c3)CC2)c1", "inhibition": "-6.67% (inactive)"}
{"smiles": "Cn1c(O)c(C=Nc2ccc(Br)cc2)sc1=O", "inhibition": "2% (inactive)"}
{"smiles": "N=c1oc2cc(O)ccc2cc1C(=O)Nc1ccccn1", "inhibition": "9.75% (inactive)"}
{"smiles": "N=c1oc2ccccc2cc1C(=O)Nc1ccccc1", "inhibition": "-6.06% (inactive)"}
{"smiles": "O=C(NCc1nnc(SCC(=O)N2CCCC2)o1)c1ccc(F)cc1", "inhibition": "-1.8% (inactive)"}
{"smiles": "Cc1cc(C)c(C(=O)N(C)CC2CCCN(CCc3ccccc3F)C2)o1", "note": "(stereo unspecified)", "inhibition": "7.36% (inactive)"}
{"smiles": "CCOC(=O)C1(CCCc2ccccc2)CCN(C(=O)c2ccoc2)CC1", "inhibition": "3.78% (inactive)"}
{"smiles": "CC(=O)Nc1cn(-c2ccccc2)nc1-c1ccccc1", "inhibition": "8.61% (inactive)"}
{"smiles": "O=C(Nc1cn(-c2ccccc2)nc1-c1ccc(Cl)cc1)c1ccccc1", "inhibition": "12.2% (inactive)"}
{"smiles": "Oc1cc(NCCc2cccnc2)cc2cccnc12", "inhibition": "11.9% (inactive)"}
{"smiles": "NS(=O)(=O)c1cccc(NC(=O)c2ccc3nc[nH]c3c2)c1", "inhibition": "1.29% (inactive)"}
{"smiles": "CC12CCC(=O)N1C(C(=O)Nc1ccc(F)cc1)CS2", "note": "(stereo unspecified)", "inhibition": "-9.52% (inactive)"}
{"smiles": "CC(C)c1ccc(NC(=O)C2CSC3(C)CCC(=O)N23)cc1", "note": "(stereo unspecified)", "inhibition": "5.83% (inactive)"}
{"smiles": "Cc1ccc(CNC(=O)c2ccc(N3CCC4(CC3)CC(c3ccccc3)=NO4)c(NC(=O)c3ccc(Br)cc3)c2)cc1", "inhibition": "-2.65% (inactive)"}
{"smiles": "Cc1[nH]c(=O)[nH]c(=O)c1/C=C/C(=O)O", "inhibition": "-3.99% (inactive)"}
{"smiles": "Nc1c(C(=O)OCC(=O)NCc2ccccc2)[nH]c(=O)[nH]c1=O", "inhibition": "1.89% (inactive)"}
{"smiles": "Cc1cc(C(F)F)n2ncc(C(=O)N3CCc4ccccc4C3)c2n1", "inhibition": "-2.51% (inactive)"}
{"smiles": "COc1ccc(-c2cc(C(F)F)n3ncc(C(=O)N4CCc5ccccc5C4)c3n2)cc1", "inhibition": "15.6% (inactive)"}
{"smiles": "CCN(CC(=O)Nc1c(F)cccc1F)C(=O)c1ccc2c(c1)OCO2", "inhibition": "-12.6% (inactive)"}
{"smiles": "COc1ccc(S(=O)(=O)CC(O)CN2CCCC2=O)cc1", "note": "(stereo unspecified)", "inhibition": "-0.37% (inactive)"}
{"smiles": "COc1cccc(N2C(=O)CN(Cc3ccc(OC)c(OC)c3)C2=S)c1", "inhibition": "2.7% (inactive)"}
{"smiles": "CC1=C(CC/C(C)=N/NC(N)=S)C(C)(C)CCC1", "inhibition": "12% (inactive)"}
{"smiles": "C/C(CC1CC2=C(CC1(C)C)C(C)(C)CCC2)=N\\NC(N)=S", "note": "(stereo unspecified)", "inhibition": "-0.2% (inactive)"}
{"smiles": "CC(C)n1ncc2c(C(=O)Nc3ccc(S(C)(=O)=O)cc3)cc(C3CC3)nc21", "inhibition": "2.05% (inactive)"}
{"smiles": "CCn1c(=O)cc(SCC(=O)Nc2ccc(OC)c(OC)c2)c2ccccc21", "inhibition": "-7.13% (inactive)"}
{"smiles": "Cc1cc(C)cc(NC(=S)N2CCC(NC(=O)C3CCCCC3)CC2)c1", "inhibition": "-1.01% (inactive)"}
{"smiles": "CCOP(=O)(OCC)C(O)c1cc(OC)c(OC)c(OC)c1", "note": "(stereo unspecified)", "inhibition": "0.28% (inactive)"}
{"smiles": "Cc1csc(CNc2ncnc3ccc(-c4cccnc4)cc23)c1", "inhibition": "2.87% (inactive)"}
{"smiles": "Fc1ccc(/C=N/NC2=Nc3cccc4cccc2c34)cc1", "inhibition": "-8.86% (inactive)"}
{"smiles": "C(=N\\NC1=Nc2cccc3cccc1c23)/c1ccccc1", "inhibition": "9.94% (inactive)"}
{"smiles": "CC(=O)c1c(C)[nH]c(C(=O)Nc2cccc(S(=O)(=O)N3CCOCC3)c2)c1C", "inhibition": "-28% (inactive)"}
{"smiles": "O=C(O)CNC(=S)NCc1ccccc1", "inhibition": "-1.14% (inactive)"}
{"smiles": "COC(=O)c1[nH]c2cccc(OC)c2c1NC(=O)CN1CCN(c2cccc(OC)c2)C(C)C1", "note": "(stereo unspecified)", "inhibition": "52.6% (inactive)"}
{"smiles": "CCOC(=O)c1[nH]c2cc(OC)c(OC)cc2c1NC(=O)CN1CCN(c2ccc(OC)cc2)C(C)C1", "note": "(stereo unspecified)", "inhibition": "-2.17% (inactive)"}
{"smiles": "O=C(c1cc2ccccc2oc1=O)N1CCN(Cc2ccc3c(c2)OCO3)CC1", "inhibition": "-3.79% (inactive)"}
{"smiles": "C=C(c1ccccc1O)n1ccnc1", "inhibition": "0.25% (inactive)"}
{"smiles": "Cc1cccc(C(=O)NNC(=O)c2cccc(C)c2)c1", "inhibition": "-16.6% (inactive)"}
{"smiles": "O=C(COc1ccccc1)NNC(=S)NC(=O)c1ccc(Cl)cc1Cl", "inhibition": "55.5% (inactive)"}
{"smiles": "Cc1cccc(C(=O)NNC(=O)c2ccccc2)c1", "inhibition": "-6.62% (inactive)"}
{"smiles": "O=C(COc1ccccc1)NNC(=S)NC(=O)c1ccccc1", "inhibition": "56.3% (inactive)"}
{"smiles": "O=C(c1cc(Br)c(Br)s1)N1CCN(C/C=C/c2ccccc2)CC1", "inhibition": "-4.13% (inactive)"}
{"smiles": "OCCOCCn1c(C2CCCN2c2nc(-c3ccc(F)cc3)cs2)nc2cc(C(F)(F)F)ccc21", "note": "(stereo unspecified)", "inhibition": "2.16% (inactive)"}
{"smiles": "CCOc1ccc(-n2nnc3c(=O)n(C/C=C/c4ccccc4)cnc32)cc1", "inhibition": "-10.8% (inactive)"}
{"smiles": "CC(=O)Nc1ccc(C(=O)CN2C(=O)NC3(CCCCCC3)C2=O)c(F)c1", "inhibition": "-9.64% (inactive)"}
{"smiles": "CC(C)c1ccc(OC(=O)c2cccc(S(=O)(=O)N3CCN(C)CC3)c2)cc1", "inhibition": "10.8% (inactive)"}
{"smiles": "CC1(C)N=C(N)N=C(N)N1c1cccc(CN)c1", "inhibition": "-3.4% (inactive)"}
{"smiles": "Nc1ccc(Br)cc1Br", "inhibition": "-6.59% (inactive)"}
{"smiles": "Brc1ccc2ncc(Br)cc2c1", "inhibition": "2.82% (inactive)"}
{"smiles": "COC(=O)C1CCN(C(=O)/C=C/c2ccccc2)CC1", "inhibition": "-5.05% (inactive)"}
{"smiles": "Cc1nn(Cc2ccccc2)c(C)c1CNC(=O)[C@H](C)N=C1NS(=O)(=O)c2ccccc21", "inhibition": "6.6% (inactive)"}
{"smiles": "Cc1cccc(-n2cc(CNCCN3CCOC3=O)c(-c3cccc(F)c3)n2)c1", "inhibition": "1.99% (inactive)"}
{"smiles": "O=C1CC2(CCCCC2)Oc2ccc(F)cc21", "inhibition": "-0.1% (inactive)"}
{"smiles": "CCN(Cc1ccccc1)c1ccc(/C=N/NC(=S)NC(C)C)cc1", "inhibition": "10.7% (inactive)"}
{"smiles": "NC(N)=N/N=C/c1ccc(Br)cc1", "inhibition": "10.5% (inactive)"}
{"smiles": "CCN(Cc1ccccc1)c1ccc(/C=N/N2CCOCC2)cc1", "inhibition": "11.3% (inactive)"}
{"smiles": "NC(N)=N/N=C/c1ccccc1", "inhibition": "-2.68% (inactive)"}
{"smiles": "COc1ccc(-c2oc3cccnc3c2C#CCO)cc1", "inhibition": "5.48% (inactive)"}
{"smiles": "CC(=O)N/C(=C\\c1ccccc1)C(=O)N1CCOCC1", "inhibition": "-6.38% (inactive)"}
{"smiles": "CN(C)CCCN1c2ccc([N+](=O)[O-])cc2CCc2cc([N+](=O)[O-])ccc21", "inhibition": "-1.94% (inactive)"}
{"smiles": "CCOc1cc(/C=C\\[N+](=O)[O-])ccc1OCC(=O)N1CCOCC1", "inhibition": "3.95% (inactive)"}
{"smiles": "COc1cc(/C=C/c2cccc[n+]2C)ccc1OCC(=O)Nc1ccccc1C", "inhibition": "-9.56% (inactive)"}
{"smiles": "COc1cccc(C(=O)c2c[nH]c(C(=O)NCCCN(C)C)c2)c1", "inhibition": "-4.05% (inactive)"}
{"smiles": "COCCn1c(CN2CCN(C(=O)c3ccco3)CC2)nc2c1c(=O)n(C)c(=O)n2C", "inhibition": "13% (inactive)"}
{"smiles": "CC(=O)c1ccc(OC(=O)COc2ccccc2)cc1", "inhibition": "-5.04% (inactive)"}
{"smiles": "NS(=O)(=O)c1ccc(NC(=O)CSc2ncnc3ccccc23)cc1", "inhibition": "0.11% (inactive)"}
{"smiles": "O=C(CSc1nnc(NC2CCCCC2)s1)Nc1ccc2c(c1)C(=O)c1ccccc1C2=O", "inhibition": "4.12% (inactive)"}
{"smiles": "CC(Sc1nnc(NC2CC2)s1)C(=O)Nc1ccc(S(N)(=O)=O)cc1", "note": "(stereo unspecified)", "inhibition": "8.95% (inactive)"}
